Rows were chosen to be rich in hits. Some 2.8% of all compounds tested hit in one or more screens of this group.
POLI inh: blocks human DNA polymerase iota activity; Q9UNA4; AID 588590; Potency, µM (series often up to 115 µM), most hits filed as inhibitors; Pol iota fluorescent replication assay, 10 min; 390,000 tested, 1% active
Target sequence (Q9UNA4 whole entry, looked up): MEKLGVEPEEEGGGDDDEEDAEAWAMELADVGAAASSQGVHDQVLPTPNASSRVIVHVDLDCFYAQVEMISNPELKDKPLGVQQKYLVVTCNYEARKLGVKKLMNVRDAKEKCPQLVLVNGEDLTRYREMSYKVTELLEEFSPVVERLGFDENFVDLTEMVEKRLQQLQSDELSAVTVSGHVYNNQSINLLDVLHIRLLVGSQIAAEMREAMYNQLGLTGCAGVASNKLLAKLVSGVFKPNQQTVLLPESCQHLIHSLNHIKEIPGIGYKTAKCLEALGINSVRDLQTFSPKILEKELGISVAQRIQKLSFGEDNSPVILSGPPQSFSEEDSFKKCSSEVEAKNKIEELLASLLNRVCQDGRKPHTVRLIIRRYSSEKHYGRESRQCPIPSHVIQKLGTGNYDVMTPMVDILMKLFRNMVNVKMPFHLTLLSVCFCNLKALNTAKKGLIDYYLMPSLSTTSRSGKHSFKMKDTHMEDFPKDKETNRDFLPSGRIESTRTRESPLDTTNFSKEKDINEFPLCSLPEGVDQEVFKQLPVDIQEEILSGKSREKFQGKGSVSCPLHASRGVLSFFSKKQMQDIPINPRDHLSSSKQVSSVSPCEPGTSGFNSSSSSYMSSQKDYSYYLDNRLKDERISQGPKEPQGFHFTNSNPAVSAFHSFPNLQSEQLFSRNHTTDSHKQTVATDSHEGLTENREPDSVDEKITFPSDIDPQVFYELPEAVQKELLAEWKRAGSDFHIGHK
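Pol iota at 10 nM preincubated 15 min with compounds at room temperature; reaction started with fluorescent substrate, 50 nM final. Fluorescence read kinetically at 0 and 10 min; buffer-only wells as negative control.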
PI5P4K alpha inh: inhibitors of human PI5P4K alpha; AID 652105; 330,000 tested, 1.2% active; PI5P4Kalpha enzyme, ADP-Glo luminescence, 60 min; stronger effect = lower value; max response, %; P48426; active means max response of -50% or lower; inconclusive means between -30% and -50%; inactive means -30% or higher; further: value at the top dose of about 77 µM
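Controls without substrate or without enzyme flank wells where PI5P4Kalpha converts substrate using 5 microM ATP (final). Incubation lasts 60 minutes at room temperature; ADP formed is read by ADP-Glo luminescence.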
WRN inhibitor: WRN helicase (human) inhibition; Q14191; WRN helicase unwinding, fluorescent forked duplex, kinetic; Potency, µM (highest dose often 114 µM), actives largely listed as inhibitors; 360,000 tested, 0.46% active; further: nearly all actives have a fitted effect of over 55% in size
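Primary qHTS, 1536-well format. 20 nM WRN + compound, 15 min RT; start with 100 nM forked fluorophore/quencher duplex, 2 mM ATP (final); kinetic read ex 525/em 598 nm.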
POLH inh: blocks human DNA polymerase eta activity; Q9Y253; recombinant Pol eta, fluorescent DNA replication assay; Potency, µM (highest dose often 114 µM), actives largely listed as inhibitors; 390,000 tested, 1.2% active
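Fluorescent replication assay: 50 nM final substrate added after a 15 min room-temperature compound preincubation with 10 nM enzyme. Signal taken at 0 min and again at 10 min.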
POLK inh: blocks human DNA polymerase kappa activity | Q9UBT6 | purified Pol kappa, fluorescent DNA synthesis assay, 10 min | Potency, µM (top dose mostly 107 µM), usual class: inhibitors | 400,000 tested, 0.53% active | AID 588579
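First, compounds were pin-transferred onto 10 nM Pol kappa. After 15 min at room temperature, substrate was added to 50 nM final. Fluorescence was then measured kinetically at 0 and 10 min.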
Pol beta inh: inhibitors of human DNA polymerase beta; P06746; Pol beta primer extension/strand displacement, fluorescence kinetic; Potency, µM (highest dose often 114 µM), actives largely listed as inhibitors; 340,000 tested, 1.3% active; AID 485314
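10 nM enzyme + cpd, 15 min RT; start with substrate 50 nM final; read 0 min and after 10 min RT. Corrected, normalized data; 4-parameter Hill curve fit.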
ADP-Glo interf: ADP-Glo luciferase interference, PI5P4K counter-screen. shares compounds with PI5P4K alpha inh. ADP-Glo detection counter-screen, luciferase luminescence, no enzyme. Potency, µM (doses to about 76.9 µM), usual class: inhibitors. 1,100 tested, under 10 active
A number is an active result; [ ] = another dose, or the depositor's remark. Unless noted, the call rests on the fitted dose curve; in most records, active means well fitted curve in the direction sought with a large enough effect; inconclusive means small, poorly fitted or top-dose-only effect, or another doubt; inactive means no such curve, though single readings can be large; an effect the other way counts as inactive or inconclusive.

Results for Nc1nc(Nc2ccccc2)sc1C(=O)c1ccccc1 ?
POLI inh: inactive; PI5P4K alpha inh: -65.1; WRN inhibitor: inactive; POLH inh: inactive; POLK inh: inactive; Pol beta inh: inactive; ADP-Glo interf: inactive

How did O=C(CN1CCN(c2ccccc2F)CC1)NCc1ccccc1 do in these assays?
POLI inh: inactive; PI5P4K alpha inh: inactive; WRN inhibitor: inactive; POLH inh: inconclusive; POLK inh: inactive; Pol beta inh: inactive; ADP-Glo interf: inactive

How did COc1ccc(CCNC(=O)CNCC(c2ccccc2)N(C)C)cc1OC (stereo not given) do in these assays?
POLI inh: inactive; PI5P4K alpha inh: inactive; WRN inhibitor: inactive; POLH inh: inactive; POLK inh: inactive; Pol beta inh: inactive; ADP-Glo interf: inactive

Results for O=c1[nH]nc(-c2ccc(OCc3ccc(Cl)cc3Cl)cc2)o1 ?
POLI inh: inactive; PI5P4K alpha inh: inactive; WRN inhibitor: inactive; POLH inh: inactive; POLK inh: inactive; Pol beta inh: inactive

Results for CCCCC(CC)CO (stereo not given) ?
POLI inh: inconclusive; PI5P4K alpha inh: inactive; WRN inhibitor: inactive; POLH inh: inactive; POLK inh: inactive

Results for COc1ccc(C(=O)c2sc(Nc3ccccc3F)nc2N)cc1 ?
POLI inh: inactive; PI5P4K alpha inh: -80.9; WRN inhibitor: inactive; POLH inh: inactive; POLK inh: inactive; Pol beta inh: inactive; ADP-Glo interf: inactive

How did CCC(C)(C)NC(=O)c1ccc(Sc2nncn2C)c([N+](=O)[O-])c1 do in these assays?
POLI inh: inactive; PI5P4K alpha inh: inactive; WRN inhibitor: inactive; POLH inh: inactive; POLK inh: inactive; Pol beta inh: inconclusive

Results for CCOC(=O)c1cccc(NC(=O)c2ccc3c(Cl)c4c(nc3c2)CCC4)c1 ?
POLI inh: inactive; POLH inh: inactive; POLK inh: inactive; Pol beta inh: inactive

How did CCN(CC)S(=O)(=O)c1cc(NC(=O)CN2C(=O)NC(C)(c3ccccc3)C2=O)ccc1C (stereo not given) do in these assays?
POLI inh: inactive; PI5P4K alpha inh: inactive; WRN inhibitor: inactive; POLH inh: inactive; POLK inh: inactive; Pol beta inh: inactive

What do the screens show for `CCCC[C@]12Cc3cc(C#N)ccc3C(O1)c1c(c3ccccc3oc1=O)O2`?
Pol beta inh: inactive[22.9 µM]

How did COc1ccc(NC(=O)CN(Cc2ccccc2)S(=O)(=O)c2ccc(C)cc2)cc1Cl do in these assays?
POLI inh: inactive; POLH inh: inactive; POLK inh: inactive; Pol beta inh: inactive

Results for Cc1nc2c(nnn2Cc2ccccc2)c(=O)[nH]1 ?
POLI inh: inactive; PI5P4K alpha inh: -88; WRN inhibitor: inconclusive; POLH inh: inactive; POLK inh: inactive; Pol beta inh: inactive; ADP-Glo interf: inactive

What do the screens show for `Cc1ccc(S(=O)(=O)N(C(=O)c2ccco2)c2cc3sc(=O)oc3c3ccccc23)cc1`?
POLI inh: inconclusive; PI5P4K alpha inh: -55.6; WRN inhibitor: 56.2µM; POLH inh: inactive; POLK inh: inactive; Pol beta inh: inactive; ADP-Glo interf: inactive

Results for CO/N=C(/C(=O)N[C@@H]1C(=O)N2C(C(=O)O)=CCS[C@H]12)c1csc(N)n1 ?
POLK inh: inactive[19.4 µM]

How did Cc1cncn1CCc1nc2c3ccccc3nc(SCC(=O)Nc3cccc(Cl)c3)n2n1 do in these assays?
POLI inh: inactive; PI5P4K alpha inh: inactive; WRN inhibitor: inactive; POLH inh: inactive; POLK inh: inactive; Pol beta inh: inactive

How did CCOc1ccccc1NC(=O)c1cc2cc3cc(C)ccc3nc2s1 do in these assays?
POLI inh: inactive; POLH inh: inactive; POLK inh: inactive; Pol beta inh: inactive

Results for COc1ccc(S(=O)(=O)N(C(=O)c2ccco2)c2cc3sc(=O)oc3c3ccccc23)cc1 ?
POLI inh: inconclusive; PI5P4K alpha inh: -60.9; WRN inhibitor: 44.7µM; POLH inh: inactive; POLK inh: inactive; Pol beta inh: inactive; ADP-Glo interf: inactive

What do the screens show for `CN(C(=O)c1ccc(Br)o1)C1CCS(=O)(=O)C1` (stereo not given)?
POLI inh: inactive; PI5P4K alpha inh: inconclusive; WRN inhibitor: inactive; POLH inh: inactive; POLK inh: inactive; Pol beta inh: inactive; ADP-Glo interf: inactive

Results for O=C(NCCc1csc2nc(-c3ccccc3F)nn12)C(=O)Nc1cc(F)ccc1F ?
POLI inh: inactive; POLH inh: inactive; POLK inh: inactive; Pol beta inh: inactive

What do the screens show for `CCCn1c(C)cc(-c2csc(N)n2)c1C`?
POLI inh: inconclusive; PI5P4K alpha inh: -58.3; WRN inhibitor: inactive; POLH inh: inactive; POLK inh: inactive; Pol beta inh: inactive; ADP-Glo interf: inactive

How did O=C(NCCC1=CCCCC1)c1ccc2c(c1)sc1nc(-c3ccc(F)cc3)cn12 do in these assays?
POLI inh: inactive; POLH inh: inactive; POLK inh: inactive; Pol beta inh: inactive

Results for O=C(Nc1ccc(C(=O)OCc2cc(=O)n3c4c(sc3n2)CCCC4)cc1)c1ccc(Cl)cc1 ?
POLI inh: inactive; POLH inh: inactive; POLK inh: inactive; Pol beta inh: inactive

How did CC1CCC(NC(=O)C2(C)Cc3ccccc3C(=O)N2Cc2ccc(Cl)cc2)CC1 (stereo not given) do in these assays?
POLI inh: inactive; POLK inh: inactive; Pol beta inh: inactive

Results for O=C(Nc1cccc(C(=O)O)c1)/C(=C\c1ccco1)NC(=O)c1ccccc1 ?
POLI inh: inconclusive; PI5P4K alpha inh: inconclusive; WRN inhibitor: inactive; POLH inh: inconclusive; POLK inh: inactive; Pol beta inh: inactive

Results for CCO[C@@H]1OC(C(=O)NCc2ccccc2)=C[C@H](C(C)(C)C)[C@H]1CCCO ?
POLI inh: inactive; PI5P4K alpha inh: inactive; WRN inhibitor: inactive; POLH inh: inactive; POLK inh: inactive; Pol beta inh: inactive; ADP-Glo interf: inactive

Results for Cc1cc(NC(=O)c2sc(Nc3ccc(F)cc3)nc2N)no1 ?
POLI inh: inactive; PI5P4K alpha inh: -54.1; WRN inhibitor: inactive; POLH inh: inactive; POLK inh: inactive; Pol beta inh: inconclusive; ADP-Glo interf: inactive

How did COc1cccc(CNC(=O)Cc2ccc(NC(=O)C3=C(C)OCCS3)cc2)c1 do in these assays?
POLI inh: inconclusive; PI5P4K alpha inh: -52.9; WRN inhibitor: inactive; POLH inh: inconclusive; POLK inh: inconclusive; Pol beta inh: 22.4µM; ADP-Glo interf: inactive

Results for O=c1[nH]c2cc3c(cc2cc1CN(Cc1ccccc1)Cc1nnnn1Cc1ccco1)OCCO3 ?
POLI inh: 18µM; PI5P4K alpha inh: -54; WRN inhibitor: inconclusive; POLH inh: inconclusive; POLK inh: inconclusive; Pol beta inh: 32µM; ADP-Glo interf: inactive

Results for O=C(NCc1cccc(F)c1)C1CCN(c2nn3cc(-c4ccc(F)cc4)nc3s2)CC1 ?
POLI inh: inactive; POLH inh: inactive; POLK inh: inactive; Pol beta inh: inactive
